Compounds with a hit are over-represented: about 2.4% of the library has one in this group of screens.
D2 ag-1: HTS Assay for Allosteric Agonists of the Human D2 Dopamine Receptor: Primary Screen for Agonists; AID 485358, 2010; D(2) dopamine receptor (Homo sapiens), P14416; HEK293 T-REx D2 cells, calcium flux agonist mode; activation, % at 2 µM; 340,000 compounds, 0.53% hits;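 active = activation over 3 SD above normal in the single-dose calcium agonist read, cut at about 30% in these data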; note: 0% is about no effect
Target sequence (P14416 whole entry, looked up): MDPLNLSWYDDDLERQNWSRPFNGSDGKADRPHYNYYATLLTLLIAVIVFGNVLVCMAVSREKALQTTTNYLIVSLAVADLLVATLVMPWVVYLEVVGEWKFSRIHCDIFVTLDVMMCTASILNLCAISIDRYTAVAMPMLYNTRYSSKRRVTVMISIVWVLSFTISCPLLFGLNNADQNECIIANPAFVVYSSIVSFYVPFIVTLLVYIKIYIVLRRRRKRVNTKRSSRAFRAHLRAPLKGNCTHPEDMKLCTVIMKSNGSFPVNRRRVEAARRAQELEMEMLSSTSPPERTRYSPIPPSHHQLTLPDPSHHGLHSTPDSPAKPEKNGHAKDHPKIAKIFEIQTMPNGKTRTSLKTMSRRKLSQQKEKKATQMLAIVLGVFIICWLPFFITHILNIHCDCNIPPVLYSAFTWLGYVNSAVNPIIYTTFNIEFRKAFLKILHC
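In this primary screen, compounds producing a positive calcium signal within 180 s of addition to tetracycline-induced, force-coupled HEK293 Trex D2 cells are flagged; cells are dye-loaded with a no-wash calcium kit beforehand.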
D2 ag-2: Beta-Arrestin HTS for Positive Allosteric Modulators of the Human D2 Dopamine Receptor: Agonists; activation, % (concentration not given with the values); AID 624465, 2012; D(2) dopamine receptor (Homo sapiens), P14416; DiscoveRx PathHunter D2 beta-arrestin, luminescence, 90 min; 100% = 57 uM dopamine signal; 360,000 compounds, 0.084% hits; in the data active = activation above about 40%; inconclusive = between about 15% and that limit
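Agonist mode: compounds alone added to overnight-plated D2 PathHunter cells for 90 min at 37 C, with 57 uM final dopamine (EC100) defining full response. Beta-arrestin recruitment detected by chemiluminescent reagent, read after 1 h at ambient temperature.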
D2 PAM-1: Beta-Arrestin HTS for Positive Allosteric Modulators of the Human D2 Dopamine Receptor: Potentiators; DiscoveRx D2 beta-arrestin cells, luminescence, 90 min; 100% = 57 uM dopamine signal; potentiation, % (test concentration not listed); 360,000 compounds, 0.23% hits; in the data active = potentiation above about 50%; inconclusive = mostly about 30% to 49%
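PathHunter D2 cells, attached overnight at 37 deg C, received compound in DMSO plus dopamine at EC20 (50 nM final) for 90 min at 37 deg C. Beta-arrestin recruitment was read as luminescence after 1 h with detection reagent at ambient temperature.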
D2 PAM-2: HTS Assay for Positive Allosteric Modulators of the Human D2 Dopamine Receptor: Primary Screen for Potentiators | potentiation, % at 10 µM | AID 485347, 2010 | 340,000 compounds, 0.34% hits | HEK293 T-REx D2, calcium flux, EC20 dopamine potentiation;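 active = potentiation over 3 SD above the plate norm, cut at about 30% in these data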; note: 0% is about no effect
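Primary screen. Calcium kinetics in induced HEK293 T-REx D2 cells: compound pre-addition 180 s, EC20 dopamine, 180 s more.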
D2 antagonist: HTS Assay for Allosteric Antagonists of the Human D2 Dopamine Receptor: Primary Screen for Antagonists; D(2) dopamine receptor (Homo sapiens), P14416; HEK293 TREx D2 cells, calcium flux, dopamine EC80; inhibition, % at 10 µM; 340,000 compounds, 2% hits; AID 485344, 2010; in the data active = inhibition above about 30%; inactive = below that, where a call was filed; note: 0% is about no effect
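In this primary screen, negative modulation is detected by tracking calcium flux after an EC80 dopamine challenge in inducible HEK293 T-REx D2 cells preexposed to test compound for 180 s.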
* marks the source's active call; other numbers are inactive results; u = inconclusive; x = no result shown; ! = not confirmed by another sample.

SMILES | D2 ag-1 | D2 ag-2 | D2 PAM-1 | D2 PAM-2 | D2 antagonist
COc1ccc2oc(C(=O)OCC(=O)N3CCN(C(C)=O)CC3)c(C)c2c1 | 1 | -4 | 28 | -2 | -9
COc1ccc(N2C(=O)CSC2c2cccc(OC)c2OC)cc1 (stereo not given) | 0 | -3 | -8 | 0 | 51*
Cc1ccccc1C(=O)NCc1nnc(SCC(=O)N2CCN(c3ccccc3)CC2)n1C | -1 | -6 | -6 | 0 | 39*
Cc1nc(N2CCc3ccccc3C2)[nH]c(=O)c1Cc1ccccc1 | 1 | 0 | 1 | 5 | 12
Cc1cc(C)c(C#N)c(SCS(=O)Cc2ccc(Cl)cc2)n1 (stereo not given) | 0 | 0 | -16 | -8 | 37*
CCCNCC1C(Oc2ccc(Cl)cc2)C(=O)N1c1ccccc1C (stereo not given) | 1 | -5 | -22 | -23 | 51*
Cc1nc2sccn2c(=O)c1S(=O)(=O)Nc1ccc(N2CCN(C(=O)C(C)C)CC2)cc1 | -1 | 3 | 1 | 51*! | -5
Clc1ccc(OCCCN2CCc3ccccc3C2)c(Br)c1 | -1 | -3 | -68 | -24 | 64*
CCN(CC)Cc1nc2c(c(=O)[nH]1)C1(CCCCC1)Cc1ccccc1-2 | 1 | 0 | -15 | -4 | -3
Cc1ccc(C(C)C)c(OCC(=O)NCC2(N(C)C)CCCCC2)c1 | -1 | x | x | -23 | x
O=C(O)c1cc2c(s1)-c1ccccc1OC2 | 0 | -1 | -12 | -2 | -8
COC(=O)c1ccc2c(c1)NC(=O)C(N1CCOCC1)S2 (stereo not given) | -1 | 2 | 2 | -6 | -1
O=C(Nc1ncc(S(=O)(=O)c2ccc([N+](=O)[O-])cc2)s1)c1cccc2ccccc12 | 26 | -2 | 62* | -3 | 9
Cc1ccc(C(=O)Nc2cccc(C(=O)OCc3cc(=O)n4c5c(sc4n3)CCCC5)c2)cc1 | 0 | x | x | 0 | x
COc1ccc(-n2c(=O)c3c4c(sc3n(Cc3ccc(C)cc3C)c2=O)CCC4)c(OC)c1 | -1 | x | x | -25 | x
CCn1c(=O)c([N+](=O)[O-])c(NCCN(C)C)c2ccccc21 | 0 | 5 | -15 | -21 | 59*
O=C(c1ccc([N+](=O)[O-])o1)N1CCN(c2nc3c(Cl)cccc3s2)CC1 | 0 | 10 | 69* | 2 | 0
CCC(C)(C)NS(=O)(=O)c1cc(-c2cc(C)no2)ccc1C | -1 | x | x | -3 | x
O=C(NCc1ccccc1Cl)C1CCN(C(=O)N2CCOc3ccccc32)CC1 | -2 | x | x | 7 | x
COc1ccc(C2=NC3(CCCCCC3)N(CC(=O)Nc3cccc(Cl)c3)C2=O)cc1 | 0 | x | x | 7 | x
O=C(Nc1ccnn1C1CCN(Cc2ccccc2OC(F)F)CC1)c1cccc(F)c1 | 0 | -3 | -32 | -23 | 32*
Cc1ccc(SCCC(=O)NC(C)C)cc1 | 1 | -3 | -8 | -11 | 32*
CC(C)N1CCc2c(sc(NC(=O)Cc3ccccc3)c2C(N)=O)C1 | 0 | -1 | -14 | -20 | 40*
COc1ccccc1NC(=O)NCC(=O)Nc1ccc(F)c(F)c1 | x | -2 | -12 | x | x
CCN(CC)c1ccc(NS(=O)(=O)c2ccc3c(c2)CCCN3C(C)=O)c(C)c1 | 1 | x | x | 14 | x
SMILES | D2 ag-1 | D2 ag-2 | D2 PAM-1 | D2 PAM-2 | D2 antagonist
COc1ccc(NC(=O)C2(c3ccc(NC(=O)c4ccc(OC)c(OC)c4)cc3)CCCC2)cc1 | 0 | 5 | -2 | -3 | 19
CC1CCN(c2oc(-c3ccc(COc4ccccc4)o3)nc2C#N)CC1 | 0 | x | x | 15 | x
O=C(CC1SC(=NCC2CCCO2)NC1=O)Nc1cc([N+](=O)[O-])ccc1Cl (stereo not given) | 2 | 0 | -15 | -14 | 0
COc1ccc(NC(=O)c2cc3c(=O)n(Cc4cccnc4)ccc3nc2C)c(OC)c1 | 0 | x | x | -5 | x
NC(=O)C1CCN(S(=O)(=O)c2cc3c4c(c2)CCN4C(=O)CC3)CC1 | 0 | -6 | 4 | 3 | 30*
CC[C@H](C)C(=O)O[C@H]1CCC=C2C=C[C@H](C)[C@H](CC[C@@H]3C[C@@H](O)CC(=O)O3)[C@H]21 | 2 | 2 | -10 | -6 | 38*!
CCN(CC)C(=O)N1CCN(C)CC1 | 1 | -2 | -1 | 9 | 32*
NC(=O)c1nsc(C(=O)N(c2ccccc2)C(C(=O)NCc2ccc(F)cc2)c2ccco2)c1N (stereo not given) | x | 4 | 2 | x | x
CCn1c(=O)c2cc(C(=O)NCc3cc(OC)ccc3OC)sc2c2ccccc21 | 1 | x | x | -10 | x
Cc1ccc(SCCC(=O)NCc2ccco2)cc1 | 0 | -3 | -10 | 35* | -33
CCOC(=O)Cn1c(CN2CCN(c3cccc(Cl)c3)CC2)nc2c1c(=O)[nH]c(=O)n2C | 0 | -4 | -7 | -25 | 30*
O=C(CN(Cc1cccs1)C(=O)CNS(=O)(=O)c1ccc(F)cc1)NCC1CCCO1 (stereo not given) | 0 | -7 | -19 | 3 | 0
Cc1cc(C(=O)CSc2nc3ccccc3c(=O)[nH]2)c(C)n1C | 0 | -1 | -8 | 39* | -10
CN(C1CCCCC1)S(=O)(=O)c1cccc2nsnc12 | -1 | -4 | -4 | -6 | 32*
CCOC(=O)N1CCN(C(=O)C2CCN(S(=O)(=O)c3c(C)cc(C)cc3C)CC2)CC1 | x | 1 | 1 | x | x
Cc1cc(C)c(NC(=O)Cn2c(=O)n(-c3cccc(C(F)(F)F)c3)c(=O)c3c(C)c(C)sc32)c(C)c1 | 1 | x | x | 2 | x
CCCc1cc(=O)[nH]c(Nc2cc(Cl)cc(Cl)c2)n1 | 3 | x | x | -9 | x
Cc1ccc(-c2cc(C(=O)Nc3cc(C(=O)O)ccc3C)c3ccccc3n2)cc1 | 0 | -2 | 5 | 32* | -30
Cc1cc(C)c2sc(NNC(=O)C3COc4ccccc4O3)nc2c1 (stereo not given) | -1 | -4 | -6 | -3 | 33*
COc1ccc(Cl)cc1NS(=O)(=O)c1cccc(C(=O)NCC(c2ccco2)N2CCCC2)c1 (stereo not given) | 0 | -7 | -50 | -22 | 39*
COC(=O)c1c(NC(=O)c2ccco2)sc2c1CCC2 | -3 | -6 | 5 | 30* | 2
CCOc1cc(C(=O)NCC(c2ccc(N(C)C)cc2)N2CCOCC2)cc(OCC)c1OCC (stereo not given) | -2 | x | x | x | x
CC(=O)c1ccc(NC(=O)C2CCC(CNS(=O)(=O)c3cccs3)CC2)cc1 (stereo not given) | 1 | x | x | 15 | x
COc1ccc(N2CCN(c3oc(/C=C/c4ccccc4OC)nc3C#N)CC2)cc1 | -1 | x | x | 6 | x
CCOC(=O)/C(=C\C=C1/Sc2cc(OCC)c(OCC)cc2N1CC)C(C)=O | 100* | 0 | -9 | -11 | 65*
O=C(O)c1ccccc1SCc1nc2ccccn2c1Br | 0 | -6 | -10 | 0 | 51*

Bioassay records: PubChem BioAssay, National Center for Advancing Translational Sciences (NCATS)
